In PubChem BioAssay (NCATS):
Inconclusive results are not listed. The source made the active and inactive calls. The call rests on the fitted dose curve; in most records, active means well fitted inhibition curve with a large enough effect; inconclusive means small, poorly fitted or top-dose-only effect; inactive means flat fitted curve, though single readings scatter.

Each compound was assayed on CRL-7250 (assay: qHTS assay to identify novel small-molecules to repurpose for Merkel cell carcinoma treatment (AID 1296009; further: nearly all actives have a fitted effect of over 60% in size)). Conditions: MCC and control cell lines, CellTiter-Glo viability, 72 h; at 44.8 µM (top of the series) unless noted.
Procedure, shortened: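 Viability readout: ATP luminescence (CellTiter-Glo) after 72 hr drug exposure at 37 degree celsius. Dose-response format was 8 points for NPC and 11 points for MIPE; data normalized to in-plate controls.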

Question: For `Cc1c(C)c2c(c(C)c1OC(=O)c1cccnc1)CC[C@@](C)(CCC[C@H](C)CCC[C@H](C)CCCC(C)C)O2`, which outcome is on record?
Answer: inactive

Question: With `CC(C)[C@H](CO)Nc1nc(Nc2ccc(C(=O)O)c(Cl)c2)c2ncn(C(C)C)c2n1` as the compound, how does the outcome read?
Answer: inactive [at 17.4 µM]

Question: How did the outcome turn out when `CC1=NN(c2ccccc2)C(=O)C1` was run?
Answer: inactive

Question: With `COc1ccc2cc(CCC(C)=O)ccc2c1` as the compound, how does the outcome read?
Answer: inactive

Question: How did the outcome turn out when `CC(C[N+](C)(C)C)OC(N)=O` (configuration not stated) was run?
Answer: inactive

Question: Which outcome does the source give for `CCCn1c(=O)c2[nH]c(C34CC5CC3C[C@@H](C5)C4)nc2n(CCC)c1=O` here?
Answer: inactive

Question: With `Clc1ccc2ncc(-c3cccc(NC4CNC4)n3)n2c1` as the compound, how does the outcome read?
Answer: inactive

Question: Which outcome does the source give for `CCOC(=O)C(=O)CCCCCCl` here?
Answer: inactive

Question: `C1=CC2C3C=CC(C3)C2C1` (configuration not stated) was tested. Which outcome did it give?
Answer: inactive [at 92 µM]

Question: Which outcome does the source give for `CNCc1ccc(-c2[nH]c3cc(F)cc4c3c2CCNC4=O)cc1` here?
Answer: inactive

Question: For `Cc1cc2c(cc1C1(c3ccc(C(=O)O)cn3)CC1)C(C)(C)CCC2(C)C`, which outcome is on record?
Answer: inactive

Question: With `CC(C)OC(=O)c1cc(C(=O)OC(C)C)cc([N+](=O)[O-])c1` as the compound, how does the outcome read?
Answer: inactive [at 92 µM]

Question: For `COc1ccc(CCN2CCN(CCCc3ccccc3)CC2)cc1OC`, which outcome is on record?
Answer: inactive

Question: How did the outcome turn out when `Clc1ccccc1CN1CCc2sccc2C1` was run?
Answer: inactive

Question: How did the outcome turn out when `COc1c(Cl)cc2c([nH]c3cnccc32)c1NC(=O)c1cccnc1C` was run?
Answer: inactive

Question: How did the outcome turn out when `CC(C)(C)C(=O)Oc1ccc2c(c1)nc(NC(=O)c1cccc([N+](=O)[O-])c1)n2CCCO` was run?
Answer: inactive

Question: For `O=C(Nc1cccc(C2=NCCN2)c1)Nc1cccc(C2=NCCN2)c1`, which outcome is on record?
Answer: inactive [at 17.4 µM]

Question: With `COc1ccc(-c2oc3cc(OC)ccc3c2C(=O)c2ccc(C#N)cc2)cc1` as the compound, how does the outcome read?
Answer: inactive

Question: `COc1ccc2c(c1)c1c3n2CCN(C)C3=NCC1` was tested. Which outcome did it give?
Answer: inactive

Question: Which outcome does the source give for `C[C@]12CC[C@H](O)CC1=CC[C@@H]1[C@H]2CC[C@]2(C)C(c3cccnc3)=CC[C@H]12` here?
Answer: inactive [at 17.4 µM]

Question: `Nc1ccc(S(=O)(=O)Nc2ccccc2)cc1` was tested. Which outcome did it give?
Answer: inactive

Question: How did the outcome turn out when `CC(C)(C)c1cc(C(C)(C)C)c(NC(=O)c2c[nH]c3ccccc3c2=O)cc1O` was run?
Answer: inactive

Question: For `O=C1CCCC2=C1C(c1[nH]ncc1Cl)N=C(Nc1nc3ccccc3o1)N2` (configuration not stated), which outcome is on record?
Answer: inactive

Question: With `COc1ccccc1N1CCN(CC(O)COc2cc(OC)c(OC)c(OC)c2)CC1` (configuration not stated) as the compound, how does the outcome read?
Answer: inactive

Question: `C[C@H](NC(=O)Cc1cc(F)cc(F)c1)C(=O)N[C@@H]1C(=O)N(C)c2ccccc2-c2ccccc21` was tested. Which outcome did it give?
Answer: inactive

Question: With `CCN(CC)CCNC(=O)c1ccc(NC(C)=O)cc1` as the compound, how does the outcome read?
Answer: inactive

Question: `CC(C)(C)C(O)/C=C/c1ccc2c(c1)OCO2` (configuration not stated) was tested. Which outcome did it give?
Answer: inactive

Question: For `CCOc1cc(C(=O)Nc2ccc(Cl)c(-c3nc4ccccc4[nH]3)c2)cc(OCC)c1OCC`, which outcome is on record?
Answer: inactive

Question: `CC(C)(C)COc1ccc(-n2cc(C(=O)O)cn2)cc1C#N` was tested. Which outcome did it give?
Answer: inactive

Question: Which outcome does the source give for `Cn1c(NCCN(CCO)CCCc2ccc([N+](=O)[O-])cc2)cc(=O)n(C)c1=O` here?
Answer: inactive

Question: `O=C(O)CCC1CCC(c2cc(F)ccc2F)(S(=O)(=O)c2ccc(Cl)cc2)CC1` (configuration not stated) was tested. Which outcome did it give?
Answer: inactive

Question: For `O=C(C=Cc1ccc(/C=C/C(=O)Nc2ccc(C3=NCCN3)cc2)cc1)Nc1ccc(C2=NCCN2)cc1`, which outcome is on record?
Answer: inactive

Question: For `Cc1cccc(Nc2nc(N[C@@H]3CCCC[C@H]3N)ncc2C(N)=O)c1`, which outcome is on record?
Answer: inactive

Question: For `Cc1cccc(C)c1NC(=O)c1ccccc1C(=O)O`, which outcome is on record?
Answer: inactive

Question: With `CS(=O)(=O)Oc1ccc2c(NC(N)=O)c(C(=O)c3ccc(Cl)cc3Cl)oc2c1` as the compound, how does the outcome read?
Answer: inactive

Question: With `O=[N+]([O-])c1cccc(S(=O)(=O)NCCNS(=O)(=O)c2cccc([N+](=O)[O-])c2)c1` as the compound, how does the outcome read?
Answer: inactive

Question: Which outcome does the source give for `CC(=O)Nc1ccc(O)cc1` here?
Answer: inactive
